HCV inhibitor: inhibitors of hepatitis C virus infection; Potency, µM (highest dose often 41.8 µM), inactives show at the highest dose activity change, negative = inhibition, usual class: inhibitors; AID 651820; Huh7.5.1 HCVcc-Cre infection, luciferase reporter, 44 h; 3.4% of 340,000 active; further: potency means the concentration at half of the fitted maximal effect; on the % scale 0 is the no-effect control and ±100 the full control effect
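Infectious HCVcc-Cre (~0.5 moi) was added to cells just after compound, with cells seeded 4 h earlier at 1,000 per well. Luciferase activity after 44 h culture reported infection; substrate was incubated 15 min at room temperature before reading.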
Cycloheximide cs: affects cycloheximide protein synthesis inhibition readout, counter-screen. cell reporter, cycloheximide protein synthesis inhibition counterscreen. 12% of 300,000 active. AID 2314. max response, %; in the data active means max response mostly above about 13%, no sharp cut-off; inactive means mostly below about 14%; further: read at 38.3 µM for the half of the compounds with a filed dose; 0% is about no effect
HCMV antiviral: blocks human cytomegalovirus replication | AID 1259415 | 4.5% of 410,000 active | HFF cells, HCMV-luciferase reporter, 72 h; stronger effect = lower value | activity change, negative = inhibition, % at 57.5 µM; in the data active means activity change below about -60%; inconclusive means no clear call, values can overlap the other calls; inactive means above about -39%; further: on the % scale 0 is the no-effect control and ±100 the full control effect
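Cell-based, HFFs, 1000 cells/well, 16 h 37C; cpds in DMSO + HCMV-luc, MOI 1 PFU/cell; 72 h 37C; OneGlo luminescence after 5 min RT; norm. to buffer vs Salinomycin 10uM.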
Shiga inhibitor: Shiga toxin inhibition; inhibition, % at 38.7 µM; 9.2% of 290,000 active; AID 2315; Vero cells, Shiga toxin protein synthesis inhibition reporter; in the data active means inhibition mostly above about 28%, no sharp cut-off; inactive means mostly below about 43%; further: 0% is about no effect
Pf growth 48h: P. falciparum growth inhibition at 48 hours (one generation). AID 504832. 5.9% of 310,000 active. Potency, µM (doses to about 28.7 µM), inactives show top-dose activity change, negative = inhibition, hits mostly inhibitors. P. falciparum luciferase growth in erythrocytes, 48 h; further: potency means the concentration at half of the fitted maximal effect; on the % scale 0 is the no-effect control and ±100 the full control effect
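Compounds are pin-transferred into medium, infected erythrocytes (2% hematocrit, 0.1% parasitemia final) are added, and plates sit one parasite generation at 37 C in 5% CO2. Detection reagent is then added and luminescence measured.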
Pf growth 96h: P. falciparum growth inhibition at 96 hour, primary screen for plastid delayed-death inhibitors; P. falciparum luciferase reporter growth, 96 h; Potency, µM (titrated, usually from 28.7 µM), for inactives: at the top dose activity change, negative = inhibition, usual class: inhibitors; 6.9% of 320,000 active; AID 504834; further: potency means the concentration at half of the fitted maximal effect; on the % scale 0 is the no-effect control and ±100 the full control effect
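Two-generation exposure (96 h) targets delayed-death phenotype. Reporter parasites carrying integrated firefly luciferase, in red cells at 2% hematocrit and 0.05% parasitemia final, kept at 37 C, 5% CO2; luminescence loss indicates inhibition.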
* = called active by the depositor; ? = inconclusive; . = not tested or not shown; [ ] = dose if it differs, or a comment. Rows were chosen to be rich in hits. Some 21% of all compounds tested hit in one or more screens of this group. Unless noted, the call rests on the fitted dose curve; in most records, active means well fitted inhibition curve with a large enough effect; inconclusive means small, poorly fitted or top-dose-only effect, or another doubt; inactive means no such curve, though single readings can be large or run the other way.

SMILES	HCV inhibitor	Cycloheximide cs	HCMV antiviral	Shiga inhibitor	Pf growth 48h	Pf growth 96h
CCOc1cc(C)c(C(C)C)cc1S(=O)(=O)N1CC(C)OC(C)C1 (stereo not drawn)	-23%	-2	-20	-9	13µM*	.
NS(=O)(=O)c1ccc(CCNC(=O)c2ccc3c(c2)OCCO3)cc1	-4%	-6	7	-16	-17%	-48%
Cc1ccccc1C(=O)NNC(=O)c1ccc(F)cc1	2%	20*	31	62	63%	149%
CCCCn1cc2c(c1-c1cccc(C)c1)c(=O)n(C)c(=O)n2C	10µM*	-2	12	-6	?	?
Cc1ccc(S(=O)(=O)/N=C(/Nc2ccccc2C)c2ccccc2)cc1	-8%	.	17	.	.	.
O=C1NN(c2ccccc2)C(=O)/C1=C\c1coc2ccc(O)cc2c1=O	5%	11	15	20	-2%	38%
O=C(/C=C/c1ccccn1)c1cc(Cl)cc(Cl)c1O	13µM*	1	-36	-5	?	?
COC(C/C=C/C(=O)[C@H](C)OCc1ccccc1)OC	1%[8.37 µM]	.	.	.	.	.
COc1ccc(C(=O)N2CCN(C(=O)c3ccco3)CC2)cc1	2%	-3	38	18	0%	?
CC(SC(C)C(=O)NN=Cc1cccc(F)c1)C(=O)NN=Cc1cccc(F)c1 (stereo not drawn)	9%	.	5	.	.	.
C/C(=N/Nc1ccc(C(=O)c2c(C)cc3ccccn23)cc1[N+](=O)[O-])c1ccc(O)cc1	7%	.	-29	.	.	.
ClCC1CN(Cc2ccccc2Cl)CCO1 (stereo not drawn)	15%	2	47	24	8%	62%
O=C(Cn1c2ncccc2c(=O)n1-c1ccccc1)Nc1ccc(Cl)cc1C(F)(F)F	.	.	32	.	.	.
O=S(=O)(c1cc(C(F)(F)F)ccc1Cl)N1CCN(c2ncnc3ccccc23)CC1	14µM*	.	-82*	.	?	?
Cc1csc(NC(=O)c2cnccn2)n1	24%	45*	44	71	142%	.
COc1ccc(N2CCN(C(=O)C3CCCN(c4ncnc5c4nc4n5CCCCC4)C3)CC2)cc1 (stereo not drawn)	?	-4	-21	-6	12µM*	4%
Cc1cc(C)n(-c2nc3ccccc3s2)n1	-4%	56*	10	109*	140%	13%
CCOC(=O)Cc1nc2ccccc2[nH]1	-8%	-1	84	17	6%	12µM*
Cc1nc2ccc(-c3nc4cc(N)ccc4o3)cc2[nH]1	10µM*	21*	46	27*	?	?
Cc1cccc(OCCNc2ccc(C(F)(F)F)cc2[N+](=O)[O-])c1	25%	9.3*	-20	-5	22%	7%
C[C@@]12C=Cc3occc3[C@H]1CC[C@@]13C[C@@H](CC[C@H]12)[C@@](O)(CO)C3	.	10	.	21	.	.
c1ccc(C2OCCN2c2ccccc2)cc1 (stereo not drawn)	9%	.	?	.	.	.
Cc1cccc(-c2nc(-c3ccncc3)no2)c1	?	40*	77	133*	198%	10µM*
CN(C)c1ccc(-c2cc(C3C4C=CCCC4(C)C(=O)N3Cc3ccccc3)ccc2F)cc1 (stereo not drawn)	.	5	.	41	.	.
CCO[C@H]1OC(C(=O)N2CCN(Cc3ccc4c(c3)OCO4)CC2)=C[C@@H](c2ccc(C(F)(F)F)cc2)[C@@H]1CCCO	?	-3	-12	-25	?	1.5µM*
SMILES	HCV inhibitor	Cycloheximide cs	HCMV antiviral	Shiga inhibitor	Pf growth 48h	Pf growth 96h
Clc1ccc(-c2nnc(COc3ncnc4ccccc34)o2)cc1	-6%	34*	25	55*	244%	43%
Cc1ccc(-n2nc3c(N4CCC(C(=O)NC(C)C)CC4)nnc(C)c3c2C)cc1	.	.	-10	.	.	.
Fc1ccc(-c2nccc3[nH]nc(-c4ccccc4)c23)cc1	.	.	-31	.	.	.
O=C1Nc2ccccc2C(=O)N(C2CCCC2)C1C(=O)NC1CC1 (stereo not drawn)	.	.	17	.	.	.
O=C(CS(=O)(=O)c1cccc2nsnc12)N1CCN(c2ccc(F)cc2)CC1	.	.	-14	.	.	.
Cc1cc(C(=O)COc2ccccc2C(N)=O)c(C)n1C1CC1	?	40*	?	106	190%	-2%
CCn1c(SCC(=O)N(Cc2ccccc2)C2CCS(=O)(=O)C2)nc2ccccc2c1=O (stereo not drawn)	12%	-7	22	-16	5.2µM*	.
COc1ccc(NC(=O)/C=C/c2ccc(OC(F)F)cc2)cn1	11µM*	6	-12	20	?	?
CC(/C=C/c1ccccc1)=N\NC(=O)c1cc(C)[nH]n1	14µM*	36*	?	33	-8%	?
Cc1ccc(C(=O)NCC(=O)OCC(=O)c2ccccc2)s1	-2%	.	-12	.	39%	16%
CCOC(=O)C(=O)c1cn(C2OCC(OC(C)=O)C(OC(C)=O)C2OC(C)=O)c2ccccc12 (stereo not drawn)	1%	-3	-6	-10	-3%	19%
O=C(Nc1ccc(N2CCOCC2)nc1)c1ccc(C(F)(F)F)cc1	7.1µM*	10	-68*	3	-13%	?
CCOC(=O)COc1ccc2c(c1)C(=O)CC(C)(c1cccnc1)O2 (stereo not drawn)	22%	20	-2	-11	52%	2.1µM*
O=C(c1ccccc1)N1N=C(c2ccccc2)CC1c1ccc2nccnc2c1 (stereo not drawn)	0%	-5	-19	-9	9.3µM*	?
Cc1nc2ccc([N+](=O)[O-])cc2c(=O)n1Cc1ccc(F)cc1	-19%	-1	-8	-7	-15%	0%
COc1ccc(NC(=O)C(Cc2ccccc2)NS(=O)(=O)c2ccc(Br)s2)cc1OC (stereo not drawn)	.	.	-12	.	.	.
O=C(c1cc(-c2cccs2)on1)N1CCc2ccccc2C1	16%	18	14	47*	?	2%
Cc1ccc(CNC(=O)C2CSC3(C)CCC(=O)N23)cc1 (stereo not drawn)	-15%	.	?	.	.	.
S=C(NCc1ccccc1)Nc1ccc(Oc2ccccc2)cc1	?	13	-23	15	?	?
